Our source for the inhibition values is PubChem BioAssay.

A number with no mark means an inactive call. No rule for the calls is given here.

In the test the target is Pantothenate synthetase (Mycobacterium tuberculosis (strain ATCC 25618 / H37Rv)) (UniProt P9WIL5). The test is described as follows: Coupled enzyme confirmation of inhibitors against recombinant Mtb PanC (AID 375).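 Also: 0% = full reaction with vehicle and 100% = no enzyme background.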 The following applies: coupled enzyme assay; at 10 µM, active compounds read high.
Pantothenate synthetase (Mycobacterium tuberculosis (strain ATCC 25618 / H37Rv)), sequence (P9WIL5 whole entry, looked up): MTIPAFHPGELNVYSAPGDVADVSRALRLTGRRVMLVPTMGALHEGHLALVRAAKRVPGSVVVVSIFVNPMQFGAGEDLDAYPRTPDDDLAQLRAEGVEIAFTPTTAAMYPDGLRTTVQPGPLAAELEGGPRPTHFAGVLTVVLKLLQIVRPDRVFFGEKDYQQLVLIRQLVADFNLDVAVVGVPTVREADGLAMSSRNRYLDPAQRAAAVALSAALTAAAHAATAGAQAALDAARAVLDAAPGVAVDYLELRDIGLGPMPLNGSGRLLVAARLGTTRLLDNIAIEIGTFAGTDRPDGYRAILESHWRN
Take `Cc1ccccc1C(=O)Nc1c(C(=O)N2CCCC2)cnn1-c1ccccc1`: the inhibition was 8%. On to `Cc1ccc(-n2nnnc2SCC(=O)Nc2c(C)n(C)n(-c3ccccc3)c2=O)cc1`, for which the inhibition was 0%.

For the molecule `COc1ccc(OC)c(NS(=O)(=O)Cc2ccccc2)c1`, the inhibition is 0%. As to `COc1ccc(C2CC(C(F)(F)F)n3ncc(C(=O)NCc4cccnc4)c3N2)cc1OC` (stereo not given), the inhibition was 0%. Then `CCc1[nH]nc2c1C(c1ccncc1)C(C#N)=C(N)O2` (stereo not given), with 4%; and `CN(C)c1oc(-c2ccccc2F)nc1C#N`, with 1%. Then `COC(=O)c1cc(OC)c(OC)cc1NC(=O)c1ccc(Br)o1`, with 0%. As for `Cc1nnc(SCc2cnc(-c3ccccc3)o2)[nH]c1=O`, the inhibition was 0%.

Regarding `CCOC(=O)C(NC(=O)C1CCCN1C(=O)OCc1ccccc1)C(=O)OCC` (stereo not given), the inhibition is 4%. The value for `CN1C(=O)C(O)(CC(=O)c2ccc3c(c2)OCO3)c2ccccc21` (stereo not given) was 0%. The value for `O=S(=O)(c1ccc2ccccc2c1)N1CCCCC1` was 0%; that for `CCOC(=O)CNC(=O)CSc1nc(N(C)C)nc(N2CCOCC2)n1` was 6%; that for `CCOc1ccccc1NC(=O)CSc1nnc2c(CC)c(C)nc(N)n12` was 0%. Then `Cc1ccccc1OCCn1c(=O)oc2ccccc21`, with 2%; and `COc1ccc(C2CC(=O)c3cnc(NC(=O)c4ccccc4OC)nc3C2)c(OC)c1` (stereo not given), with 8%.

Consider `COC(=O)Nc1nc2ccc(Sc3ccccc3)cc2[nH]1`, for which the inhibition was 8%. The value for `CC1CCN(C(=O)C2CCN(S(=O)(=O)c3cnc[nH]3)CC2)CC1` was 5%; that for `Nc1cccc(C(=O)O)c1` was 0%. The value for `Cc1cccc(N2CCN(C(=O)Cn3ccc4ccccc4c3=O)CC2)c1C` was 0%; that for `O=C(Nc1ccc(N2CCOCC2)cc1)C1CC1` was 0%; that for `Cn1c(CCCNC(=O)c2ccccc2)nc2ccccc21` was 2%. The value for `Cc1cccc(N(CC(N)=O)S(C)(=O)=O)c1C` was 0%; that for `COc1ccc(C(=O)CSc2nnc(-c3ccc(C)cc3)o2)cc1` was 1%; that for `CCN1C(=O)NC(c2cc(Br)ccc2OC)C(C(=O)OC)=C1C` (stereo not given) was 0%. Turning to `CC(=O)OCC(=O)[C@@]1(O)CC[C@H]2[C@@H]3CCC4=CC(=O)C=C[C@]4(C)[C@@]3(Cl)[C@@H](Cl)C[C@@]21C`, the inhibition was 0%. Then `CC(=O)Nc1c(O)n(C)c2ccccc12`, with 2%. For the molecule `N#Cc1cnc2sc3ccccc3n2c1=N`, the inhibition is 3%.

As for `COc1ccc(CNC(=O)c2cnc3n(c2=O)CCS3)cc1`, the inhibition was 0%. The value for `COc1ccc(OC)c(C2C3=C(CCCC3=O)Nc3c2c(=O)n(C)c(=O)n3C)c1` (stereo not given) was 0%; that for `CCOc1ccc(OCCCCN(C)C)cc1` was 2%; that for `O=C(C1CCCO1)N1CCN(Cc2nc3ccccc3c(=O)[nH]2)CC1` (stereo not given) was 0%. Then `Cc1cccc(NC(=O)Cn2c(=O)n(C)c3ccccc32)c1`, with 0%; and `CCN(CC)CCOC(=O)C(c1ccccc1)c1ccccc1`, with 0%; and `O=C(CSc1ncnc2c1oc1ccccc12)NCc1ccco1`, with 6%. Then `O=C1CC(C(=O)Nc2ccc(Br)cc2)C2(CCCC2)O1` (stereo not given), with 1%; and `Cc1coc2cc3oc(=O)c4c(c3cc12)CCC4`, with 11%; and `Cc1nnc(NC(=O)C2CCCO2)s1` (stereo not given), with 3%. As for `CCC(=O)n1nc(-c2ccco2)nc1N`, the inhibition was 0%. Then `CCN1CCN(c2c(Cl)cccc2NC(=O)c2ccco2)CC1`, with 9%. Consider `COc1ccc2nc(NC(=O)C(NS(=O)(=O)c3cccs3)C(C)C)sc2c1` (stereo not given), for which the inhibition was 0%.
